CRFR2-BP ag – agonists of CRF-BP/CRF-R2 complex, primary screen, cell-based, HEK293, calcium dye fluorescence, uHTS; CRF-binding protein / CRF receptor 2 complex (human); calcium dye fluorescence (FLIPR); percent of saturating CRF peptide response; activation, % at 13.2 µM; 350,000 tested, 0.46% active; AID 588473, 2011;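 active = activation of at least 50%, plus an integration ratio under a set limit after plate pattern correction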;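 also: plate controls were neutral control wells without compound for no effect and CRF at EC100 for full effect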
CRFBP-R2 block – antagonists of CRF-BP/CRF-R2 complex, primary screen, cell-based, HEK293, calcium dye fluorescence, uHTS; CRF-induced calcium fluorescence; inhibition, % at 11.8 µM; 350,000 tested, 0.59% active;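 active = inhibition of the ligand-induced calcium signal above about 50% at the single tested concentration, limit read from the data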
H9c2 protect – cardioprotection against H2O2-induced cell death, primary screen, uHTS, H9c2 cells, ATPLite luminescence; 360,000 tested, 0.63% active; protection from H2O2 cell death, % at 20 µM; H9c2 cardiomyocytes, H2O2 injury protection, 2 h;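 active = compounds giving at least 50% protection of heart cells from peroxide-induced death in the single-dose screen, raw or plate-pattern-corrected value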;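 also: 0% = DMSO wells with peroxide and 100% = DMSO wells without peroxide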
aDG glyco up – activators of alpha-DG glycosylation, primary screen, uHTS, Pro5-aDG cells, AlphaScreen | alpha-DG glycosylation AlphaScreen (IIH6); 0% Pro5, 100% B10-LARGE cell signal | activation, % at 10 µM | 360,000 tested, 0.22% active;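 active = activation of at least 8% versus controls, or a plate z-score of at least 8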;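 also: Pro5 are CHO cells carrying HIG-tagged alpha-DG that lacks glycosylation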
PfG6PD inh – PfG6PD enzyme inhibitors, primary screen, biochemical, fluorescence intensity, uHTS; glucose-6-phosphate dehydrogenase-6-phosphogluconolactonase (Plasmodium falciparum 3D7); PfGluPho enzyme, NADPH resazurin-diaphorase fluorescence; inhibition, % at 20 µM; 350,000 tested, 0.78% active; AID 504690, 2011;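 active = inhibition reaching at least a set limit at 20 µM in the primary screen, cut at about 59% in these data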;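 also: 0% = DMSO wells with substrate and 100% = DMSO wells lacking glucose-6-phosphate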
FAS TE block – FAS thioesterase domain inhibitors, primary screen, biochemical, fluorescence intensity, uHTS | Fatty acid synthase (Homo sapiens), P49327 | recombinant FAS-TE, OMFH fluorogenic substrate, fluorescence endpoint | inhibition, % at 15 µM | 360,000 tested, 0.67% active | AID 602261, 2012;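 active = compounds whose normalised, plate-corrected inhibition of enzyme fluorescence in the single-dose primary screen is 50% or more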;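 also: 0% = DMSO with enzyme and 100% = substrate without enzyme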
PfG6PD confirm – PfG6PD inhibitors, hit retest, confirmation, biochemical, fluorescence intensity, single concentration. inhibition, % at 20 µM. recombinant PfGluPho, NADPH-diaphorase-resazurin fluorescence. AID 504753, 2011. 2,400 tested, 34% active. shares compounds with PfG6PD inh;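 active = inhibition of at least 50% at 20 µM in any single replicate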;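 also: 0% = DMSO with substrate and 100% = DMSO lacking glucose-6-phosphate substrate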
Diaphorase 10uM – diaphorase inhibitors and chemical oxidizers, confirmation, counter-screen for P. falciparum G6PD inhibitor project, biochemical, fluorescence intensity, 10 µM NADPH; 820 tested, 39% active; AID 504862, 2011; diaphorase-coupled resazurin reduction, NADPH 10 uM; inhibition, % at 20 µM; shares compounds with PfG6PD inh;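 active = average inhibition reaching 50% or more with the compound at 20 µM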;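 also: resorufin red fluorescence formed as diaphorase reduces resazurin using NADPH; 0% = DMSO with enzyme and 100% = DMSO without enzyme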
Diaph ctr 30uM – diaphorase inhibitors and chemical oxidizers, confirmation, counter-screen for P. falciparum G6PD inhibitor project, biochemical, fluorescence intensity, 30 µM NADPH | shares compounds with PfG6PD inh | Diaphorase/resazurin coupled assay, resorufin fluorescence | inhibition, % at 20 µM | 820 tested, 29% active;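 active = inhibition averaging 50% or more, tested at 20 µM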;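 also: 0% = DMSO with enzyme and 100% = DMSO wells lacking diaphorase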
An asterisk follows results filed as active. Only some compounds are listed: those with a hit (about 3.2% of all), similar ones and a draw of the others.

`CCn1c(=O)n(CC)c2cc(N3CCCC3)c(NC(=O)c3cccc(C)c3)cc21` gave CRFR2-BP ag -1, CRFBP-R2 block 15, H9c2 protect 10, aDG glyco up 0, PfG6PD inh 71*, FAS TE block -4, PfG6PD confirm 84*, Diaphorase 10uM -10 and Diaph ctr 30uM 9.
COc1ccc(CCn2c(NN=C3CCCCC3)nc3c2c(=O)[nH]c(=O)n3C)cc1 was read as CRFR2-BP ag 1, CRFBP-R2 block -2, H9c2 protect 3, aDG glyco up 0, PfG6PD inh 106*, FAS TE block 0, PfG6PD confirm 81*, Diaphorase 10uM -8 and Diaph ctr 30uM -5.
For CC(=O)OCC1OC(n2cc(F)c(=O)[nH]c2=O)C(OC(C)=O)C1OC(C)=O (stereo unspecified) the results were CRFR2-BP ag 0, CRFBP-R2 block 2, H9c2 protect 7, aDG glyco up 0, PfG6PD inh 1 and FAS TE block -7.
`Cc1ccc(-c2ccc(C(=O)NCc3ccc(Cl)cc3)o2)c2ccccc12` gave CRFR2-BP ag 2, CRFBP-R2 block -13, H9c2 protect 0, aDG glyco up 0, PfG6PD inh 61*, FAS TE block 36 and PfG6PD confirm 4.
`O=C(c1ccccc1Cl)N(Cc1ccc(Br)cc1)N1C(=O)CCCC1=O` gave CRFR2-BP ag 0, CRFBP-R2 block -5, H9c2 protect -2, aDG glyco up 0, PfG6PD inh 7 and FAS TE block 3.
For O=[N+]([O-])c1ccc(CN2CCOCCOCCN(Cc3ccc([N+](=O)[O-])cc3)CCOCC2)cc1 the results were CRFR2-BP ag -2, CRFBP-R2 block 36, H9c2 protect 1, aDG glyco up 0, PfG6PD inh 62*, FAS TE block 34 and PfG6PD confirm -4.
`Cn1c(N)c(C(=O)COC(=O)c2ncc(Cl)c(Cl)c2Cl)c(=O)n(C)c1=O` gave CRFR2-BP ag -1, CRFBP-R2 block -17, H9c2 protect 21, aDG glyco up 0, PfG6PD inh 0 and FAS TE block -4.
`COc1cccc(OC)c1C(=O)NC(=S)N1CCCCC1c1cccnc1` (stereo unspecified) gave CRFR2-BP ag -1, CRFBP-R2 block -7, H9c2 protect 1, aDG glyco up 0, PfG6PD inh 3 and FAS TE block -2.
Cc1ccc(NC(=O)c2ccc(-n3cccn3)c([N+](=O)[O-])c2)cc1C was read as CRFR2-BP ag 1, CRFBP-R2 block -15, H9c2 protect -2, aDG glyco up 4, PfG6PD inh 77*, FAS TE block 11 and PfG6PD confirm 16.
Cc1cc(N)n(-c2ccccn2)n1 was read as CRFR2-BP ag 0, CRFBP-R2 block -17, H9c2 protect 1, aDG glyco up 0, PfG6PD inh 4 and FAS TE block -6.
Screening CC(C)(C)n1nnnc1C(c1cccc(C#N)c1)N1CCCCCC1 (stereo unspecified) returned CRFR2-BP ag -3, CRFBP-R2 block 14, H9c2 protect -1, aDG glyco up 0, PfG6PD inh -4 and FAS TE block 4.

Bioassay records from PubChem BioAssay.
